Source: PubChem
BoNT F protease – BoNT F light chain protease inhibition; Multiplex microsphere protease cleavage assay, flow cytometry; inhibition, % at 10 µM; 360,000 tested, 0.22% active; in the data active = inhibition above about 35%, passing the limit was not always enough; inconclusive = no clear call, values can overlap the other calls; also: plate controls were buffer without enzyme for full effect and enzyme alone for no effect
Bead autofluor – flagged as autofluorescent in microsphere protease counterscreen; compound autofluorescence counterscreen, microsphere flow cytometry; stronger effect = higher value; fluorescence intensity (test concentration not listed); 360,000 tested, 3.1% active; in the data active = fluorescence intensity above about 16000; inconclusive = no clear call, values can overlap the other calls
3CLpro inhibitor – SARS-CoV 3CLpro protease inhibition; 290,000 tested, 0.14% active; inhibition, % at 6 µM; P0C6X7; AID 1706; recombinant SARS-CoV 3CLpro, quenched FRET peptide cleavage; in the data active = inhibition above about 12%
BJeLR lethal – kills HRASV12-expressing BJeLR cells | BJeLR (HRASV12) viability, CellTiter-Glo ATP luminescence, 48 h | inhibition, % (test concentration not listed) | 300,000 tested, 0.17% active | AID 1554; in the data active = inhibition above about 50%; inconclusive = no clear call, values can overlap the other calls
Anthrax LF inh2 – blocks Bacillus anthracis lethal factor protease; P15917; multiplex microsphere protease cleavage assay, LF; inhibition, % at 10 µM; 360,000 tested, 0.12% active; AID 588501; also: plate controls were buffer without enzyme for full effect and enzyme alone for no effect
Target sequence (P15917 whole entry, looked up): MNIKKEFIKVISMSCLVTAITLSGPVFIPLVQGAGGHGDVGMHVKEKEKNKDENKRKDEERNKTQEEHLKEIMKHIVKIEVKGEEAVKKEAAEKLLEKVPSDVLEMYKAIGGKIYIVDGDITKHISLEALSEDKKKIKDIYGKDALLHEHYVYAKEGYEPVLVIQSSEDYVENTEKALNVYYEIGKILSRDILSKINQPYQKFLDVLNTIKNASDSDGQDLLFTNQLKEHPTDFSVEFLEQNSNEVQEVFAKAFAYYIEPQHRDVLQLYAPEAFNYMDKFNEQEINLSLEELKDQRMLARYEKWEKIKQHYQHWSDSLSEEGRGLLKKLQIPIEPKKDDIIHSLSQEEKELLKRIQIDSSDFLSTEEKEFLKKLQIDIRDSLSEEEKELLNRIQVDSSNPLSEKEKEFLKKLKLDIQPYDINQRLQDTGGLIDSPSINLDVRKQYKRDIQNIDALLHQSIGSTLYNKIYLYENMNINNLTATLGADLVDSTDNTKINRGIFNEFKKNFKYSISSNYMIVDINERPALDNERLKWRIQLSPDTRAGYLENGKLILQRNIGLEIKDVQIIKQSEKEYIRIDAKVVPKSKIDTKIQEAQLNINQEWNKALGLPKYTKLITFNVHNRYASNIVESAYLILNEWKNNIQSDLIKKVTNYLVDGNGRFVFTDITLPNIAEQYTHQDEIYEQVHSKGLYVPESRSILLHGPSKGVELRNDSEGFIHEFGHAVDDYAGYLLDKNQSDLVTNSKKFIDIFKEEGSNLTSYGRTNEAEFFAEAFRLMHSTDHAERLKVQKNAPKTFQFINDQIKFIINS
BoNT-A LC inh2 – blocks Botulinum neurotoxin A light chain protease. multiplex microsphere protease substrate cleavage, flow cytometry. inhibition, % at 10 µM. 360,000 tested, 0.17% active. AID 588499; also: plate controls were buffer without enzyme for full effect and enzyme alone for no effect
The depositor's hits bear a star; u = inconclusive; x = not tested or not shown. Compounds with a hit are over-represented: about 3.6% of the library has one in this group of screens. Rule as the data show it, unless noted: active = inhibition above about 30%; inconclusive = no clear call, values can overlap the other calls; inactive = below that.

SMILES | BoNT F protease | Bead autofluor | 3CLpro inhibitor | BJeLR lethal | Anthrax LF inh2 | BoNT-A LC inh2
COc1cccc(NC(=O)C(=O)NCc2ccncc2)c1 | -1.6 | 2676 | -3.5 | 1.6 | -2.8 | -0.3
CCOC(=O)C1C(=O)NC(N2CCN(c3ccccc3)CC2)=NC1c1ccccc1 (stereo unspecified) | -2.2 | 23474* | -1.9 | 6.7 | 1.4 | -2.3
CSCCC(NC(=O)c1cccc(C)c1)C(=O)Nc1sccc1C(N)=O (stereo unspecified) | -3.5 | 3717 | -3.1 | 5.2 | 3.4 | -4.0
CN1CCN(c2ccc(NC(=O)c3ccc(-c4ccc(Cl)cc4)o3)cc2)CC1 | -17.7 | 5881 | -3.8 | 6.4 | -7.4 | -1.7
COc1cc(OC)c(C(=O)C=Cc2ccc(OC)c(OC)c2)c(OC)c1 | 4.0 | 2881 | x | x | 4.6 | 0.3
COc1ccc(-n2c(-c3ccco3)n[nH]c2=S)cc1 | 3.7 | 22219* | -1.9 | -1.4 | -3.3 | 3.0
Cc1cc(C)cc(OCc2nnc(SCC(=O)c3ccccc3)o2)c1 | -1.9 | 19614* | -2.2 | -1.1 | -2.3 | u
O=C(O)CSc1nnc(-c2ccncc2)n1C1CCCCC1 | 3.8 | 19539* | -1.7 | -1.9 | -0.3 | u
CCOCCCNS(=O)(=O)c1ccc2c(c1)oc(=O)n2CC(=O)OCC | -1.2 | 23318* | 2.2 | -2.8 | -9.7 | 1.3
O=C(Nc1cccc2ccccc12)NC1CCCCC1 | -9.3 | 4575 | 1.6 | 0.5 | -10.9 | -3.2
Cc1cc2c(n1-c1ccc(C(N)=O)cc1)CC(C)(C)CC2=O | -3.0 | 22230* | -2.8 | -1.1 | -1.6 | u
CCOC(=O)C1=C(N)OC2=C(C(=O)CCC2)C12C(=O)N1c3c(ccc(C)c32)C(C)=CC1(C)C (stereo unspecified) | -13.4 | 3651 | -5.3 | 1.4 | -0.3 | -0.1
CCOC(=O)CSc1nnnn1-c1cc(OC)ccc1OC | -0.5 | 16299* | 2.9 | 4.4 | -2.5 | -0.1
COc1ccc(C(CNC(=O)c2ccc(Cl)c(S(=O)(=O)N3CCCC3)c2)N2CCCC2)cc1 (stereo unspecified) | 25.5 | 30581* | x | x | -1.8 | -9.6
CCOc1cc(C2C3=C(CC(C)(C)CC3=O)N(C)C3=C2C(=O)CC(C)(C)C3)ccc1O | u | 3630 | 1.3 | 1.9 | 7.1 | 3.0
c1coc(CNc2c3c(nc4ncnn24)CCC3)c1 | 6.7 | 20732* | -1.3 | 0.8 | -3.2 | 5.9
CN(Cc1ccncc1)C1CC(=O)N(c2ccc(Cl)cc2)C1=O (stereo unspecified) | 4.2 | 2724 | -1.5 | -3.9 | 0.3 | 0.0
CCN(CC)C(=O)c1cc2cc(Br)ccc2oc1=O | 3.1 | 22173* | -4.1 | 6.3 | -8.8 | u
C=CCn1c(Sc2nc(C)cs2)nc2c1c(=O)[nH]c(=O)n2C | -1.5 | 23702* | 4.3 | 6.3 | -1.5 | -2.0
O=C(Nc1ccc(Cl)c(S(=O)(=O)N2CCCCC2)c1)c1cccnc1 | u | 4150 | x | x | -0.8 | -0.9
CCOC(=O)c1ccc2c(c1)N(Cc1ccccc1C)C(=O)c1ccccc1S2=O (stereo unspecified) | -8.4 | 22107* | -4.7 | -0.9 | -1.5 | -5.6
O=C(CSCc1ccccc1Cl)N1CCN(c2ccccn2)CC1 | 4.3 | 8945 | 0.7 | 2.4 | -0.9 | 0.8
CC(=O)NC12CC3CC(C1)CC(C(=O)Oc1ccc(N(C)S(=O)(=O)c4cc(C)ccc4C)cc1)(C3)C2 | 1.0 | 6917 | x | 5.1 | 3.0 | -2.8
CSc1ccccc1OCc1cc(C(=O)N(C)Cc2cc(C)[nH]n2)no1 | x | x | -3.9 | -2.6 | x | x
COc1ccc(N(CC(=O)NC2CCCC2)C(=O)Cn2nnc(-c3ccc(C)cc3)n2)cc1OC | -1.8 | 16197* | -3.7 | -16.5 | -3.8 | -0.1
SMILES | BoNT F protease | Bead autofluor | 3CLpro inhibitor | BJeLR lethal | Anthrax LF inh2 | BoNT-A LC inh2
O=c1[nH]c(=O)n([C@H]2C[C@H](O)[C@@H](CO)O2)cc1F | -12.9 | 5542 | 0.2 | 92.6* | -5.7 | -0.4
COc1ccccc1C(=O)Nc1ccc2c(c1)OCCO2 | -3.6 | 2748 | 1.4 | 1.7 | -0.4 | 0.0
Cc1ccc(-n2c3c(cc(C(=O)N4CCN(C)CC4)c2=O)C(=O)CC(C)(C)C3)cc1 | 8.9 | 9464 | 1.8 | -8.4 | -5.8 | -0.3
c1nc2sc3c(c2c2nnnn12)CCC3 | 0.3 | 23437* | 1.7 | -0.1 | -2.5 | 0.1
CC(C)(C)N(Cc1ccccc1)C(=O)COC(=O)C1CC1 | -8.0 | 2975 | x | x | -1.6 | -0.6
CCN(CC)Cc1cc(Nc2ccnc3cc(Cl)ccc23)ccc1O | -14.8 | 4630 | -2.1 | 3.4 | 9.8 | -1.1
COc1ccccc1NC(=O)N1CCCC(CNC(=O)c2ccccc2Cl)C1 (stereo unspecified) | 3.2 | 5412 | 1.1 | -3.4 | -0.3 | 0.5
CCOC(=O)C1=C(COC(=O)C2CC(=O)N(CCc3ccccc3)C2)NC(=O)NC1C (stereo unspecified) | 0.2 | 3500 | x | x | -7.5 | 0.7
CN(C)c1nc(NCc2ccccc2)nc(SCC(=O)Nc2ccc(Cl)c(Cl)c2)n1 | -1.1 | 19687* | 2.6 | -4.8 | 2.9 | -0.1
CCN(CC)S(=O)(=O)c1cc(C(=O)Oc2ccccc2OC)ccc1OC | 3.6 | 22741* | 1.5 | 2.8 | 3.0 | 1.1
COc1ccc(NC(=O)c2ccccc2O)c(OC)c1 | 5.3 | 18765* | -2.5 | -6.2 | -9.7 | 4.7
Nc1cccc(Nc2nc(OC(C(F)(F)F)C(F)(F)F)nc(OC(C(F)(F)F)C(F)(F)F)n2)c1 | 2.5 | 3099 | 8.1 | 1.2 | -5.7 | -1.0
Cc1cc(=O)n2ccccc2c1C#N | 4.4 | 22057* | 0.0 | 10.5 | 1.1 | u
Fc1ccc(-c2nnc3ccccn23)cc1 | -5.7 | 2599 | 1.6 | -6.4 | -0.6 | -0.8
COC(=O)Cc1cc(C)cc2c(=O)cc(-c3ccoc3)oc12 | x | x | x | -3.3 | x | x
O=C(Nc1cccc(C(F)(F)F)c1)c1cccnc1N1CCOCC1 | -7.4 | 2994 | -3.4 | -4.4 | 1.2 | -0.9
O=C(NC1CCCCC1)C1CCCN(c2nnnn2-c2ccccc2)C1 (stereo unspecified) | -5.5 | 17148* | 4.4 | -6.5 | -3.0 | u
Cc1noc(NS(=O)(=O)c2ccc(NC(=O)c3ccc(Cl)c(S(=O)(=O)N(C)c4ccccc4)c3)cc2)c1C | -4.5 | 5685 | x | x | -1.3 | -2.7
O=C(Sc1cccc2cccnc12)c1ccccc1Br | 1.9 | 5949 | 6.8 | 96.9* | 1.4 | 0.9
CCCc1cc(N2CCCC(C(=O)NCC)C2)n2ncnc2n1 (stereo unspecified) | 0.6 | 20607* | 3.2 | -5.6 | -0.2 | -0.2
CC(C)(C)n1ncc(Oc2ccc(Oc3cnn(C(C)(C)C)c(=O)c3Cl)cc2)c(Cl)c1=O | x | x | 3.5 | x | x | x
CCOC(=O)c1[nH]c(C(=O)O)c(OC(=O)CC)c1C | 2.2 | 3055 | -1.2 | 7.4 | -6.3 | -5.0
O=C(c1ccco1)n1nc(-c2ccco2)nc1SCc1ccccc1 | 4.6 | 21774* | 1.9 | 3.9 | 2.0 | 2.6
Cc1ccc(-c2noc(-c3ccoc3C)n2)cc1 | -3.5 | 2021 | 4.0 | 8.8 | -0.6 | 0.0
CCCS(=O)(=O)c1nnnn1-c1cccc(OC)c1 | 0.4 | 19154* | -2.1 | 2.7 | -1.2 | 0.9
